From PubChem
HP1b binding inh: HP1-beta chromodomain-methylated histone interaction inhibition; Potency, µM (titrated, usually from 114 µM), for inactives: at the top dose activity change, negative = inhibition, most hits filed as inhibitors; P83916; AlphaScreen HP1-beta / biotin-H3K9me3 peptide binding; 0.56% of 390,000 active; also: potency is read from the fitted curve at half-maximal effect; nearly all actives have a fitted effect of over 70% in size
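HP1-beta protein (50 nM final) preincubated 30 min at room temperature with biotinylated H3(1-18)K9me3 peptide (50 nM) in PBS pH 7.4, 0.01% Tween-20, then compound added for 30 min. AlphaScreen streptavidin donor/nickel chelate acceptor beads (10 ug/mL final), 30 min dark, luminescence read.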
BAZ2B inh: inhibitors of human BAZ2B bromodomain; 4.4% of 360,000 active; Potency, µM (series often up to 114 µM), for inactives: at the highest dose activity change, negative = inhibition, actives largely listed as inhibitors; Q9UIF8; AlphaScreen BAZ2B-H3K14Ac peptide displacement; also: potency is read from the fitted curve at half-maximal effect; % is scaled to controls: 0 for no effect and ±100 for the full control effect; nearly all actives have a fitted effect of over 60% in size
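Protein-peptide AlphaScreen: BAZ2B 50 nM, b-H3K14Ac 50 nM, 1x PBS pH 7.4 + 0.01% Tween-20. Preincubation 30 min RT; cpd 30 min RT (top 110 uM); beads 20 min RT, light-protected.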
JMJD2A Tudor: inhibitors of human JMJD2A Tudor domain | AlphaScreen JMJD2A-Tudor / H3K4me3 peptide binding | 4.4% of 390,000 active | AID 504339 | Potency, µM (top dose mostly 114 µM), without a hit: at the highest dose activity change, negative = inhibition, most hits filed as inhibitors | O75164; also: potency is read from the fitted curve at half-maximal effect; % is scaled to controls: 0 for no effect and ±100 for the full control effect; nearly all actives have a fitted effect of over 50% in size
PLK1 PBD block: inhibitors of human PLK1 polo-box domain binding | P53350 | Plk1 PBD binding of FITC phosphopeptide, fluorescence polarization | Potency, µM, without a hit: max response, negative = inhibition, usual class: inhibitors | 2.8% of 360,000 active; also: potency is read from the fitted curve at half-maximal effect; series mostly up to about 57 µM; % is scaled to controls: 0 for no effect and ±100 for the full control effect; nearly all actives have a fitted effect of over 65% in size
Target sequence (P53350 whole entry, looked up, the tested form may be a part): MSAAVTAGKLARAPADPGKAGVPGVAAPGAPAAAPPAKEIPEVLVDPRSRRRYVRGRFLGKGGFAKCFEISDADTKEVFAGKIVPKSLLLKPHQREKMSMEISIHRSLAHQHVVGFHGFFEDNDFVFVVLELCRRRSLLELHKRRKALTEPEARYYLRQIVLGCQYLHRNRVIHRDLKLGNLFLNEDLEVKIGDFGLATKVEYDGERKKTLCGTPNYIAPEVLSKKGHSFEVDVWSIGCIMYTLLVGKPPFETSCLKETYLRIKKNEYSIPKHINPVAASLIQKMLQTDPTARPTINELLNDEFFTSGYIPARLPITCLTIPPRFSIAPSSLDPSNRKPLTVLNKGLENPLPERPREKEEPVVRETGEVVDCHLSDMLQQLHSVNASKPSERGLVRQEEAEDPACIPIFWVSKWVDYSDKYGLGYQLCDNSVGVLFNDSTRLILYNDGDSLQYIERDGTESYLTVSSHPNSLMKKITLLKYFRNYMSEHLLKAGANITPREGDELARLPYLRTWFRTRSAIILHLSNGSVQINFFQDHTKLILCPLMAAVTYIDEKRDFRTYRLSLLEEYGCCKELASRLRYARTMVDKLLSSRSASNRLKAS
PI5P4K alpha inh: blocks human PI5P4K alpha kinase activity. P48426. PI5P4Kalpha enzyme, ADP-Glo luminescence, 60 min; stronger effect = lower value. max response, %. 1.2% of 330,000 active. AID 652105; active = max response of -50% or lower; inconclusive = between -30% and -50%; inactive = -30% or higher; also: value at the top dose of about 77 µM; % is scaled to controls: 0 for no effect and ±100 for the full control effect
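Controls without substrate or without enzyme flank wells where PI5P4Kalpha converts substrate using 5 microM ATP (final). Incubation lasts 60 minutes at room temperature; ADP formed is read by ADP-Glo luminescence.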
G9a block: inhibitors of human histone lysine methyltransferase G9a | G9a H3K9 monomethylation, AlphaScreen, 2 h | 8.8% of 350,000 active | Potency, µM (top dose mostly 102 µM), inactives show at the highest dose activity, negative = inhibition, hits mostly inhibitors | Q96KQ7 | AID 504332; also: potency is read from the fitted curve at half-maximal effect; % is scaled to controls: 0 for no effect and ±100 for the full control effect; nearly all actives have a fitted effect of over 75% in size
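Readings reflect AlphaScreen signal from monomethyl-H3K9 antibody detection. HMT at 20 nM; substrate b-H3K9 500 nM; cofactor SAM 20 uM; 2 h RT reaction; compounds tested as titrations in qHTS with 15 min preincubation.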
* = called active by the depositor; [ ] = dose if it differs, or a comment. Rows were chosen to be rich in hits. Some 12% of all compounds tested hit in one or more screens of this group. Unless noted, calls follow the shape of the dose curve; as a rule, active = well fitted curve in the direction sought with a large enough effect; inconclusive = small, poorly fitted or top-dose-only effect, or another doubt; inactive = no such curve, though single readings can be large; an effect the other way counts as inactive or inconclusive.

For Cc1c(NC(=O)C2CC=CCC2C(=O)O)c(=O)n(-c2ccccc2)n1C (stereo not drawn) the results were HP1b binding inh 11%, BAZ2B inh 79µM*, JMJD2A Tudor -19%, PLK1 PBD block -18%, PI5P4K alpha inh -1 and G9a block -47%[12.7 µM].
Screening O=C(COC(=O)c1ccccc1Nc1cccc(C(F)(F)F)c1)NCc1ccco1 returned HP1b binding inh inconclusive, BAZ2B inh 45µM*, JMJD2A Tudor 56µM*, PLK1 PBD block -11%, PI5P4K alpha inh inconclusive and G9a block 28µM*.
O=C1c2cccc3cccc(c23)C(=O)N1CCN1CCN(C(=S)Nc2ccc(F)cc2)CC1 was read as BAZ2B inh 3% and G9a block 14%[59 µM].
For S=c1[nH]nc(C2CCCCC2)n1/N=C/c1ccccc1Cl the results were HP1b binding inh inconclusive, BAZ2B inh inconclusive, JMJD2A Tudor 22µM*, PLK1 PBD block 13µM*, PI5P4K alpha inh 4 and G9a block 2.2µM*.
`O=C(Nc1ccc(S(=O)(=O)Nc2ncccn2)cc1)c1ccc(F)c(S(=O)(=O)N2CCOCC2)c1` gave HP1b binding inh 10%, BAZ2B inh -1%, JMJD2A Tudor inconclusive, PLK1 PBD block 30µM*, PI5P4K alpha inh -15 and G9a block 5%[12.7 µM].
Screening CCC(=O)c1ccc(OCC(=O)Nc2cc(S(=O)(=O)N3CCCCC3)ccc2N2CCN(CC)CC2)cc1 returned HP1b binding inh -9%, BAZ2B inh -35%, JMJD2A Tudor -31%, PLK1 PBD block -1%, PI5P4K alpha inh -6 and G9a block 10µM*.
Screening Brc1ccc(CSc2nnc(-c3ccccn3)n2Cc2ccco2)cc1 returned HP1b binding inh 26%, BAZ2B inh inconclusive, JMJD2A Tudor -33%, PLK1 PBD block -14% and G9a block 50µM*.
Screening CCN(CC)c1ccc(NC(=O)COc2ccccc2C#N)cc1S(=O)(=O)Nc1ccccc1OC returned HP1b binding inh inconclusive, BAZ2B inh -34%, JMJD2A Tudor inconclusive, PLK1 PBD block 5.3µM*, PI5P4K alpha inh inconclusive and G9a block 2.5µM*.
`CCOc1ncccc1C(=O)Nc1cc(C(F)(F)F)ccc1N1CCOCC1` gave HP1b binding inh 21%, BAZ2B inh 6%, JMJD2A Tudor -5%, PLK1 PBD block -16%, PI5P4K alpha inh 6 and G9a block 16%[12.7 µM].
For CCOC(=O)c1cc(-c2ccc(F)cc2)n(CCC(=O)Nc2nc3cc(C)c(C)cc3s2)c1C the results were HP1b binding inh 42%, BAZ2B inh 2%, JMJD2A Tudor -6% and G9a block -4%[59 µM].
For COc1cc(/C=C(\C#N)c2nc3ccc(C)cc3[nH]2)cc([N+](=O)[O-])c1O the results were HP1b binding inh 35µM*, BAZ2B inh 13µM*, JMJD2A Tudor 40µM*, PLK1 PBD block inconclusive and PI5P4K alpha inh -88*.
Screening COc1ccc(CNC(=O)CCC(=O)Nc2cccnc2)cc1 returned HP1b binding inh 42%, BAZ2B inh 1%, JMJD2A Tudor -3%, PLK1 PBD block 1%, PI5P4K alpha inh 3 and G9a block 40µM*.
Screening CC(=O)/C(=N/Nc1ccc([N+](=O)[O-])cc1)N1CCCc2ccccc21 returned HP1b binding inh inconclusive, BAZ2B inh inconclusive, JMJD2A Tudor inconclusive, PLK1 PBD block -1%, PI5P4K alpha inh 14 and G9a block 22µM*.
COC(=O)c1ccc(Oc2cc(C)nc(NCc3ccccc3)n2)cc1 was read as HP1b binding inh 27%, BAZ2B inh 4%, JMJD2A Tudor -7%, PLK1 PBD block 0%, PI5P4K alpha inh 1 and G9a block -47%.
O=[N+]([O-])c1cc(C(F)(F)F)ccc1Cl was read as HP1b binding inh 17%, BAZ2B inh -4%, JMJD2A Tudor -3%, PLK1 PBD block -10%, PI5P4K alpha inh 1 and G9a block -1%[0.501 µM].
For O=C1CC(c2ccccc2)Oc2cc(O)cc(O)c21 (stereo not drawn) the results were HP1b binding inh 36%, BAZ2B inh -8%, JMJD2A Tudor -11%, PLK1 PBD block -5%, PI5P4K alpha inh -12 and G9a block 30%[12.7 µM].
Screening CC(=O)N1CCc2c(sc(NC(=O)CN3C(=O)CCC3=O)c2C(N)=O)C1 returned HP1b binding inh -11%, BAZ2B inh 10%, JMJD2A Tudor -23%, PLK1 PBD block inconclusive, PI5P4K alpha inh -76* and G9a block inconclusive.
N#Cc1cc2c(nc1SCC(=O)N1CCCCC1)CCCC2 was read as HP1b binding inh 31%, BAZ2B inh -5%, JMJD2A Tudor 7%, PLK1 PBD block -7%, PI5P4K alpha inh -11 and G9a block -4%[12.7 µM].
For CCOc1ccc(C(=O)Nc2ccc3nn(-c4ccc(OC)c(Cl)c4)nc3c2)cc1 the results were HP1b binding inh 24%, BAZ2B inh 2%, JMJD2A Tudor -17% and G9a block -2%[59 µM].
`Cc1cccc(NC(=O)CSc2nc(-c3ccco3)nc3cc(=O)[nH]n23)c1` gave HP1b binding inh 27%, BAZ2B inh 79µM*, JMJD2A Tudor -20% and G9a block 14%[12.7 µM].
For O=C1SC(SCc2ccccc2)=N/C1=C\c1ccco1 the results were HP1b binding inh inconclusive, BAZ2B inh 13µM*, JMJD2A Tudor 56µM*, PLK1 PBD block inconclusive and G9a block 13µM*.
Cc1cc(C)c(-c2cc(NC(=O)COC(=O)c3ccc(C#N)cc3)n(-c3ccccc3)n2)cc1C was read as HP1b binding inh 28%, BAZ2B inh -33%, JMJD2A Tudor -11%, PLK1 PBD block 0%, PI5P4K alpha inh 1 and G9a block 32µM*.
For CCOc1ccccc1-c1noc(CSc2nnc(-c3ccccc3)n2-c2ccc(OC)cc2)n1 the results were HP1b binding inh -1%, BAZ2B inh -22%, JMJD2A Tudor -27% and G9a block -8%[59 µM].
CCOC(=O)C1CCN(Cc2cccc(OCc3ccccc3)c2)CC1 was read as HP1b binding inh inconclusive, BAZ2B inh -12%, JMJD2A Tudor 8.9µM*, PLK1 PBD block 2%, PI5P4K alpha inh 6 and G9a block inconclusive.
For C[C@@]12C(=O)N(Cc3ccc(F)cc3)CC(=O)N1[C@H]1c3cc(Cl)ccc3OC[C@@H]1[C@@H]2c1ccccc1 the results were HP1b binding inh 12%, JMJD2A Tudor -28%, PLK1 PBD block 6% and PI5P4K alpha inh 0.
`CC(C)(C)OC(=O)N1CCC(c2c(C(=O)N3CCN(c4ccccn4)CC3)cnn2-c2ccc(F)cc2F)CC1` gave HP1b binding inh -9%, BAZ2B inh 5%[57.1 µM], JMJD2A Tudor -17% and G9a block -9%[59 µM].
Screening Cc1ccc(C)c(S(=O)(=O)N2CCN(C(=O)CCC(=O)NCc3ccc(Cl)cc3Cl)CC2)c1 returned HP1b binding inh 26%, JMJD2A Tudor -14%, PLK1 PBD block -14% and PI5P4K alpha inh 16.
